An excerpt weighted towards active compounds, which were near 2.6% of everything screened.
mut p53 SMM: mutant p53 (human) binding; small molecule microarray binding, anti-GST fluorescence; calls only; 17,000 tested, 0.4% active;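 active = compounds whose four printed spots each glow above background more than chance allows, each with a p-value under 7%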
p53 PUMA act: re-activators of the mutant p53 pathway; 28,000 tested, 1.5% active; activation, % at 9.98 µM; AID 624151; SW480 PUMA-promoter luciferase, p53 mutant reactivation; in the data active = activation above about 52%
Myc binder: binds human c-Myc on microarray | P01106 | small molecule microarray, His-c-Myc binding, anti-His fluorescence | calls only | 17,000 tested, 1.5% active | AID 624141;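 active = spot fluorescence over background with P-value below 7% in all four replicate spots, showing protein binding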;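 note: score is binary with 100 for all four spots passing and 0 otherwise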
Target sequence (P01106 whole entry, looked up): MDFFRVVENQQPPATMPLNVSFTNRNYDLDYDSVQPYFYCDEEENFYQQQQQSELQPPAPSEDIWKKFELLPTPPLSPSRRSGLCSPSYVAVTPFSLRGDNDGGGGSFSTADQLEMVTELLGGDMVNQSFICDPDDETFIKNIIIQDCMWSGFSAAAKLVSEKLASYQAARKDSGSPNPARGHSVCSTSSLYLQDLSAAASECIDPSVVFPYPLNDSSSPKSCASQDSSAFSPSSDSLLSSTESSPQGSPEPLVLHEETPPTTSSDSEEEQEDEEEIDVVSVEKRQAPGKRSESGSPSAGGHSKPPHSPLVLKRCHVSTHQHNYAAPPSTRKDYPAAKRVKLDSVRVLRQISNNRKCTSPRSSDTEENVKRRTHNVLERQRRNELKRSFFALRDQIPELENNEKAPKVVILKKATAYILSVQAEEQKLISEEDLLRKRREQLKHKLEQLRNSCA
NFkB SMM: NF-kappa-B p105 (human) binding | 17,000 tested, 1.3% active | Small molecule microarray, anti-His fluorescence binding | calls only | AID 624139;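 active = spot fluorescence over background significantly raised, with a chance value under 7% in all four replicate spots of the compound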;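 note: probe protein is his-tagged human p50 processed subunit at 1 µg/ml; raw spot fluorescence signals with no normalization applied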
STAT3 SMM: binders of human STAT3 | calls only | Small molecule microarray, His-STAT3 binding, anti-His fluorescence | P40763 | 17,000 tested, 0.2% active;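 active = compounds whose four printed spots each show fluorescence over background unusually high for their array block, chance value under 7%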
* marks the source's active call; other numbers are inactive results.

What do the screens show for `COc1ccc(CNc2nc(-c3ccc(Cl)cc3)nn2C(=O)c2ccco2)cc1`?
p53 PUMA act: 87*

What do the screens show for `O=C(CN1C(=O)c2cccc3cccc1c23)Nc1ccccc1C(=O)N1CCCC1`?
p53 PUMA act: -9

Results for c1ccc2c(c1)[nH]c1nc(SCCN3CCCCC3)nnc12 ?
mut p53 SMM: inactive; p53 PUMA act: 9; Myc binder: active; NFkB SMM: inactive; STAT3 SMM: inactive

How did CNC[C@@H]1Oc2ccc(NS(=O)(=O)c3cn(C)cn3)cc2CC(=O)N([C@H](C)CO)C[C@@H]1C do in these assays?
mut p53 SMM: inactive; p53 PUMA act: 4; Myc binder: inactive; NFkB SMM: active; STAT3 SMM: inactive

What do the screens show for `CC(=O)OC(C)(C)[C@@H]1Cc2cc3ccc(=O)oc3cc2O1`?
mut p53 SMM: inactive; p53 PUMA act: 40; Myc binder: inactive; NFkB SMM: inactive; STAT3 SMM: inactive

How did Cc1cc(C)nc(/N=C2\NC(=O)CC(C(=O)O)N2c2cccc(C(F)(F)F)c2)n1 (centres undefined) do in these assays?
p53 PUMA act: -2

What do the screens show for `COc1ccc(C#Cc2ccc3c(c2)[C@]2(C(=O)N3)[C@H](C(=O)Nc3nc4ccccc4s3)[C@H]3C(=O)O[C@H](c4ccccc4)[C@H](c4ccccc4)N3[C@@H]2c2ccc(OCCO)cc2)cc1`?
mut p53 SMM: inactive; Myc binder: inactive; NFkB SMM: inactive; STAT3 SMM: inactive

How did C=CCNC(=O)[C@@H]1[C@H]2C(=O)O[C@H](c3ccccc3)[C@H](c3ccccc3)N2[C@H](c2ccccc2OCCO)[C@@]12C(=O)Nc1ccc(C#Cc3ccc(OC)cc3)cc12 do in these assays?
mut p53 SMM: inactive; Myc binder: inactive; NFkB SMM: active; STAT3 SMM: inactive

What do the screens show for `CC(C)NC(=O)N(C)C[C@@H]1OCCCC[C@@H](C)Oc2ccc(NC(=O)c3ccncc3)cc2C(=O)N([C@H](C)CO)C[C@@H]1C`?
mut p53 SMM: inactive; p53 PUMA act: 7; Myc binder: inactive; NFkB SMM: inactive; STAT3 SMM: inactive

How did COc1ccc(NC(=O)CSc2nc3ccccc3o2)c([N+](=O)[O-])c1 do in these assays?
mut p53 SMM: inactive; p53 PUMA act: 69*; Myc binder: inactive; NFkB SMM: inactive; STAT3 SMM: inactive

Results for CC(C)=CCc1c(O)c(CC=C(C)C)c2c(c1O)C(=O)CC(c1ccccc1)O2 (centres undefined) ?
mut p53 SMM: inactive; p53 PUMA act: -24; Myc binder: active; NFkB SMM: inactive; STAT3 SMM: inactive

Results for C[C@@H]1CN([C@H](C)CO)C(=O)c2cc(NC(=O)c3ccncc3)ccc2O[C@@H](C)CCCCO[C@H]1CN(C)C ?
mut p53 SMM: inactive; p53 PUMA act: 8; Myc binder: active; NFkB SMM: inactive; STAT3 SMM: inactive

What do the screens show for `CC1(C)CC[C@]2(C(=O)O[C@@H]3O[C@H](CO)[C@@H](O)[C@H](O)[C@H]3O)CC[C@]3(C)C(=CCC4[C@@]5(C)CC[C@@H](O[C@@H]6O[C@H](C(=O)O)[C@@H](O[C@@H]7OC[C@@H](O)[C@H](O)[C@H]7O)[C@H](O[C@@H]7OC[C@](O)(CO)[C@H]7O)[C@H]6O)C(C)(C)C5CC[C@]43C)C2C1` (some centres undefined)?
mut p53 SMM: inactive; p53 PUMA act: 10; Myc binder: inactive; NFkB SMM: inactive; STAT3 SMM: inactive

What do the screens show for `COc1cc(NC(=O)CN(C)S(=O)(=O)c2ccc3ccccc3c2)cc(OC)c1`?
p53 PUMA act: 24

What do the screens show for `Cn1c2ccccc2c2nnc(SCCN3CCCCC3)nc21`?
mut p53 SMM: inactive; p53 PUMA act: 5; Myc binder: active; NFkB SMM: inactive; STAT3 SMM: inactive

How did COC(=O)[C@H]1CC[C@H](OC(C)=O)[C@]2(C)CC[C@@H](C(C)C)[C@@H](OC(=O)/C=C/c3ccccc3)C12 (some centres undefined) do in these assays?
mut p53 SMM: inactive; p53 PUMA act: 0; Myc binder: active; NFkB SMM: active; STAT3 SMM: inactive

Results for COc1ccc(S(=O)(=O)NC2(C(=O)O)CCCCC2)cc1 ?
p53 PUMA act: 4

How did COc1ccc(OC)c(NC(=O)Cc2c(OC)ccc3cc(Br)ccc23)c1 do in these assays?
p53 PUMA act: -7

How did C[C@H](CO)N1C[C@H](C)[C@@H](CN(C)CC2CCCCC2)Oc2ccc(NS(=O)(=O)c3ccc(Cl)cc3)cc2CC1=O do in these assays?
mut p53 SMM: inactive; p53 PUMA act: -2; Myc binder: inactive; NFkB SMM: inactive; STAT3 SMM: inactive

How did C[C@@H]1CC[C@]2(C(=O)O)CC[C@]3(C)C(=CCC4[C@@]5(C)C[C@@H](O)[C@@H](O)C(C)(C)C5CC[C@]43C)C2[C@]1(C)O (some centres undefined) do in these assays?
mut p53 SMM: inactive; p53 PUMA act: 7; Myc binder: inactive; NFkB SMM: inactive; STAT3 SMM: inactive

What do the screens show for `NC(=O)NCC#Cc1ccc2c(c1)[C@]1(C(=O)N2)[C@H](C(=O)N2CCCCCCC2)[C@H]2C(=O)O[C@H](c3ccccc3)[C@H](c3ccccc3)N2[C@@H]1c1ccccc1OCCO`?
mut p53 SMM: active; Myc binder: active; NFkB SMM: inactive; STAT3 SMM: inactive

Results for COc1ccc(NC(=O)COc2cc(C)cc(C)c2C)c([N+](=O)[O-])c1 ?
p53 PUMA act: -7

How did CCOC(=O)CSc1nnc2c3ccccc3n(C)c2n1 do in these assays?
mut p53 SMM: inactive; p53 PUMA act: -5; Myc binder: inactive; NFkB SMM: inactive; STAT3 SMM: inactive

How did C=CCOC(=O)[C@H]1[C@@H]2C(=O)O[C@@H](c3ccccc3)[C@@H](c3ccccc3)N2[C@@H](c2ccc(OCCOC(=O)[C@@H]3C[C@@H]4C(=O)N[C@@H](CC(C)C)C(=O)N4[C@@H]3c3cccc(OCCO)c3)cc2)[C@]12C(=O)Nc1ccc(I)cc12 do in these assays?
mut p53 SMM: active; Myc binder: inactive; NFkB SMM: active; STAT3 SMM: inactive

Results for COc1ccc(NC(=O)c2ccco2)c(NC(=O)CSc2ccc(Cl)cc2)c1 ?
p53 PUMA act: -7

How did COc1ccc(OC)c(S(=O)(=O)ON2C(=O)c3ccccc3C2=O)c1 do in these assays?
mut p53 SMM: inactive; p53 PUMA act: -8; Myc binder: active; NFkB SMM: inactive; STAT3 SMM: inactive

What do the screens show for `C[C@@H]1CN([C@H](C)CO)C(=O)Cc2cc(NS(=O)(=O)c3ccc(Cl)cc3)ccc2O[C@H]1CN(C)CC1CCCCC1`?
mut p53 SMM: inactive; p53 PUMA act: 8; Myc binder: active; NFkB SMM: inactive; STAT3 SMM: inactive

Results for COc1ccc([N+](=O)[O-])cc1NC(=O)c1ccccc1N(C)S(=O)(=O)c1ccc(C)cc1 ?
p53 PUMA act: 16

How did C[C@H]1CCCCO[C@@H](CN(C)C)[C@@H](C)CN([C@@H](C)CO)C(=O)c2cc(NC(=O)c3ccncc3)ccc2O1 do in these assays?
mut p53 SMM: inactive; p53 PUMA act: -6; Myc binder: inactive; NFkB SMM: inactive; STAT3 SMM: inactive

How did CC(C)NC(=O)N(C)C[C@@H]1OCCCC[C@@H](C)Oc2ccc(NC(=O)c3ccncc3)cc2C(=O)N([C@H](C)CO)C[C@H]1C do in these assays?
mut p53 SMM: inactive; p53 PUMA act: -5; Myc binder: active; NFkB SMM: active; STAT3 SMM: inactive

Results for COc1ccccc1CN1CC(C(=O)O)CC1=O (centres undefined) ?
mut p53 SMM: inactive; p53 PUMA act: -1; Myc binder: active; NFkB SMM: inactive; STAT3 SMM: inactive

What do the screens show for `C[C@H](CO)N1C[C@H](C)[C@H](CN(C)S(=O)(=O)c2cccs2)OCCCC[C@H](C)Oc2ccc(NC(=O)c3ccncc3)cc2C1=O`?
mut p53 SMM: inactive; p53 PUMA act: -11; Myc binder: inactive; NFkB SMM: active; STAT3 SMM: inactive

How did C/C=C(\C)C(=O)OC(C)(C)C1Cc2cc3ccc(=O)oc3cc2O1 (centres undefined) do in these assays?
mut p53 SMM: active; p53 PUMA act: -16; Myc binder: inactive; NFkB SMM: inactive; STAT3 SMM: inactive

Results for O=C1O[C@H](c2ccccc2)[C@H](c2ccccc2)N2[C@H]1[C@@H](C(=O)N1CCCCCCC1)[C@]1(C(=O)Nc3ccc(C#CC4=CCCCC4)cc31)[C@H]2c1ccccc1OCCO ?
mut p53 SMM: active; Myc binder: active; NFkB SMM: active; STAT3 SMM: inactive
